In PubChem BioAssay (NCI):
This is part of a sample that, as a whole, favours compounds with a hit. Of some 79,000 tested, about 15% had one in any assay. Values without a mark were called inactive. The source made the active and inactive calls. Cut-off read from the data, not from the text of the source: active = growth inhibition above about 70%; inactive = the rest.

Key:
[1] = NCI Yeast Anticancer Drug Screen. Data for the rad52 strain (AID 147);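 note: 0% = growth of vehicle-treated control cultures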; conditions: S. cerevisiae rad52 mutant growth inhibition, active compounds read high
How it was run: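 Yeast strain carrying a DNA damage repair alteration was exposed to test compounds. Growth inhibition was measured relative to vehicle-treated controls.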

[2] = NCI Yeast Anticancer Drug Screen. Data for the wt1 strain (AID 149);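 note: 0% = growth of vehicle-treated wt1 cultures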; conditions: S. cerevisiae wt1 strain (SPY 50644) growth inhibition, active compounds read high
How it was run: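 wt1 strain grown with compound or vehicle; inhibition taken from the growth difference.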

[3] = NCI Yeast Anticancer Drug Screen. Data for the rad50EPP+ strain (AID 151);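 note: 0% = growth of vehicle-treated control cultures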; conditions: S. cerevisiae rad50 mutant strain, active compounds read high
How it was run: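 Yeast strain carrying rad50 alteration (rad50EPP+) exposed to compounds; growth inhibition measured relative to vehicle-treated controls.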

[4] = NCI Yeast Anticancer Drug Screen. Data for the mgt1 strain (AID 153); conditions: S. cerevisiae mgt1 mutant growth inhibition, active compounds read high
How it was run: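 Yeast mgt1 strain (DNA repair/cell-cycle alteration panel) exposed to compounds; growth inhibition measured relative to vehicle-treated controls.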

[5] = NCI Yeast Anticancer Drug Screen. Data for the rad50 strain (AID 155);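 note: 0% = growth of vehicle-only cultures of the same strain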; conditions: S. cerevisiae rad50 strain growth inhibition, active compounds read high
How it was run: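 DNA repair mutant yeast, compound exposure, growth read-out; inhibition is taken relative to vehicle.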

[6] = NCI Yeast Anticancer Drug Screen. Data for the mec2-1 strain (AID 157); conditions: S. cerevisiae mec2-1 strain, active compounds read high
How it was run: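 mec2-1 yeast strain, carrying an alteration in DNA damage repair or cell cycle control, was exposed to compounds; growth inhibition was measured relative to vehicle-treated controls.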

[7] = NCI Yeast Anticancer Drug Screen. Data for the rad14 strain (AID 159);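 note: 0% = growth of vehicle-treated control cultures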; conditions: S. cerevisiae rad14 strain growth inhibition, active compounds read high
How it was run: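 DNA repair-defective yeast, compound-exposed; % growth inhibition derived by comparison with vehicle-treated controls.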

[8] = NCI Yeast Anticancer Drug Screen. Data for the sgs1 mgt1 strain (AID 161);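 note: 0% = growth of cultures given vehicle only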; conditions: S. cerevisiae sgs1 mgt1 strain, active compounds read high
How it was run: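 Percent growth inhibition was derived by comparing compound-exposed mutant yeast with vehicle-exposed cultures. The strain carries alterations in DNA damage repair.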

[9] = NCI Yeast Anticancer Drug Screen. Data for the CLN2oe strain (AID 163);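 note: 0% = growth of vehicle-only control cultures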; conditions: S. cerevisiae CLN2oe strain, active compounds read high
How it was run: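 Yeast cells carrying a defined cell-cycle control alteration were exposed to test compounds. Growth inhibition was scored against vehicle-treated control cultures.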

[10] = NCI Yeast Anticancer Drug Screen. Data for the cln2 rad14 strain (AID 165);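 note: 0% = growth equal to vehicle treated cultures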; conditions: S. cerevisiae cln2 rad14 strain, active compounds read high
How it was run: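 Yeast carrying cln2 and rad14 alterations (cell cycle control and DNA damage repair) were exposed to compounds. Growth inhibition was measured against vehicle-treated controls.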

[11] = NCI Yeast Anticancer Drug Screen. Data for the bub3 strain (AID 167); conditions: S. cerevisiae bub3 mutant strain, active compounds read high
How it was run: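 In this screen, a yeast mutant lacking normal mitotic checkpoint function is challenged with compound. Relative growth versus vehicle gives the inhibition value.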

[12] = NCI Yeast Anticancer Drug Screen. Data for the wt2 strain (AID 169);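 note: 0% = growth of vehicle-treated yeast cultures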; conditions: S. cerevisiae wt2 strain growth inhibition, active compounds read high
How it was run: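 Yeast cells were exposed to test compounds, and growth inhibition was measured relative to vehicle-treated controls.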

[13] = NCI Yeast Anticancer Drug Screen. Data for the mlh1 strain (AID 171);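 note: 0% = growth of vehicle-treated control cultures of the same strain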; conditions: S. cerevisiae mlh1 strain growth inhibition, active compounds read high
How it was run: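 Yeast carrying a defined genetic alteration in DNA damage repair or cell cycle control were exposed to test compounds. Growth inhibition was measured relative to vehicle-treated controls.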

[14] = NCI Yeast Anticancer Drug Screen. Data for the sgs1 strain (AID 173);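 note: 0% = growth of vehicle-only control cultures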; conditions: S. cerevisiae sgs1 mutant, active compounds read high
How it was run: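 Yeast mutant strains carrying defined defects in DNA damage repair or cell cycle control were exposed to test compounds. Growth inhibition was scored against vehicle-treated controls.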

[15] = NCI Yeast Anticancer Drug Screen. Data for the mlh1 rad18 strain (AID 175); conditions: S. cerevisiae mlh1 rad18 strain growth inhibition, active compounds read high
How it was run: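 Growth inhibition of the yeast strain was measured after compound exposure and expressed relative to vehicle-treated controls. The strain carries defined defects in DNA damage repair.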

[16] = NCI Yeast Anticancer Drug Screen. Data for the rad18 strain (AID 177); conditions: S. cerevisiae rad18 mutant growth inhibition, active compounds read high
How it was run: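 Yeast carrying a defined DNA damage repair alteration were exposed to compounds. Growth inhibition was expressed relative to vehicle-treated controls.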

[17] = at 5.0 µM (retest, dose inferred, filed as 0.5)
[18] = at 50.0 µM (retest, dose inferred, filed as 5.0)

C/C(=N\OCC(O)CNCCSCc1ccccc1)c1ccccc1Cl (stereo unspecified)
growth inhibition ([1]; at 1.2 µM): 2%
growth inhibition ([1]; at 3.7 µM): 5%
growth inhibition ([1]; at 11.0 µM): 26%
growth inhibition ([1]; at 33.0 µM): 45%
growth inhibition ([1]; at 100.0 µM): 80% (active)
growth inhibition ([2]; at 1.2 µM): -3%
growth inhibition ([2]; at 3.7 µM): 0%
growth inhibition ([2]; at 11.0 µM): 6%
growth inhibition ([2]; at 33.0 µM): 19%
growth inhibition ([2]; at 100.0 µM): 40%
growth inhibition ([3]; at 1.2 µM): -1%
growth inhibition ([3]; at 3.7 µM): 0%
growth inhibition ([3]; at 11.0 µM): 2%
growth inhibition ([3]; at 33.0 µM): 6%
growth inhibition ([3]; at 100.0 µM): 12%
growth inhibition ([4]; at 1.2 µM): 4%
growth inhibition ([4]; at 3.7 µM): 9%
growth inhibition ([4]; at 11.0 µM): 34%
growth inhibition ([4]; at 33.0 µM): 85% (active)
growth inhibition ([4]; at 100.0 µM): 100% (active)
growth inhibition ([5]; at 1.2 µM): 12%
growth inhibition ([5]; at 3.7 µM): -12%
growth inhibition [5, 17]: 40%
growth inhibition ([5]; at 11.0 µM): 64%
growth inhibition ([5]; at 33.0 µM): 77% (active)
growth inhibition [5, 18]: 69%
growth inhibition ([5]; at 50.0 µM): 80.9% (active)
growth inhibition ([5]; at 100.0 µM): 95% (active)
growth inhibition ([6]; at 1.2 µM): 3%
growth inhibition ([6]; at 3.7 µM): 4%
growth inhibition [6, 17]: 2%
growth inhibition ([6]; at 11.0 µM): 28%
growth inhibition ([6]; at 33.0 µM): 50%
growth inhibition [6, 18]: 48%
growth inhibition ([6]; at 50.0 µM): 82.7% (active)
growth inhibition ([6]; at 100.0 µM): 88% (active)
growth inhibition ([7]; at 1.2 µM): 30%
growth inhibition ([7]; at 3.7 µM): 46%
growth inhibition ([7]; at 11.0 µM): 85% (active)
growth inhibition ([7]; at 33.0 µM): 99% (active)
growth inhibition ([7]; at 100.0 µM): 99% (active)
growth inhibition [8, 17]: 30%
growth inhibition [8, 18]: 58%
growth inhibition ([8]; at 50.0 µM): 87.5% (active)
growth inhibition ([9]; at 1.2 µM): -3%
growth inhibition ([9]; at 3.7 µM): 12%
growth inhibition ([9]; at 11.0 µM): 30%
growth inhibition ([9]; at 33.0 µM): 47%
growth inhibition ([9]; at 100.0 µM): 75% (active)
growth inhibition [10, 17]: 14%
growth inhibition [10, 18]: 61%
growth inhibition ([10]; at 50.0 µM): 66.8%
growth inhibition ([11]; at 1.2 µM): 6%
growth inhibition ([11]; at 3.7 µM): 25%
growth inhibition [11, 17]: 29%
growth inhibition ([11]; at 11.0 µM): 54%
growth inhibition ([11]; at 33.0 µM): 81% (active)
growth inhibition [11, 18]: 73% (active)
growth inhibition ([11]; at 50.0 µM): 86% (active)
growth inhibition ([11]; at 100.0 µM): 97% (active)
growth inhibition ([12]; at 1.2 µM): -1%
growth inhibition ([12]; at 3.7 µM): 8%
growth inhibition ([12]; at 11.0 µM): 11%
growth inhibition ([12]; at 33.0 µM): 30%
growth inhibition ([12]; at 100.0 µM): 81% (active)
growth inhibition ([13]; at 1.2 µM): 3%
growth inhibition ([13]; at 3.7 µM): 4%
growth inhibition ([13]; at 11.0 µM): 24%
growth inhibition ([13]; at 33.0 µM): 71% (active)
growth inhibition ([13]; at 100.0 µM): 99% (active)
growth inhibition ([14]; at 1.2 µM): 8%
growth inhibition ([14]; at 3.7 µM): 17%
growth inhibition ([14]; at 11.0 µM): 41%
growth inhibition ([14]; at 33.0 µM): 69%
growth inhibition ([14]; at 100.0 µM): 97% (active)
growth inhibition [15, 17]: 21%
growth inhibition [15, 18]: 41%
growth inhibition ([15]; at 50.0 µM): 95.3% (active)
growth inhibition ([16]; at 1.2 µM): 12%
growth inhibition ([16]; at 3.7 µM): 32%
growth inhibition ([16]; at 11.0 µM): 55%
growth inhibition ([16]; at 33.0 µM): 80% (active)
growth inhibition ([16]; at 100.0 µM): 97% (active)

O=C(Oc1ccc([N+](=O)[O-])cc1)c1ccc([N+](=O)[O-])cc1
growth inhibition ([1]; at 1.2 µM): 7%
growth inhibition ([1]; at 3.7 µM): 7%
growth inhibition ([1]; at 11.0 µM): 1%
growth inhibition ([1]; at 33.0 µM): 19%
growth inhibition ([1]; at 100.0 µM): 26%
growth inhibition ([2]; at 1.2 µM): 1%
growth inhibition ([2]; at 3.7 µM): 0%
growth inhibition ([2]; at 11.0 µM): 3%
growth inhibition ([2]; at 33.0 µM): -1%
growth inhibition ([2]; at 100.0 µM): 11%
growth inhibition ([3]; at 1.2 µM): 5%
growth inhibition ([3]; at 3.7 µM): 2%
growth inhibition ([3]; at 11.0 µM): -3%
growth inhibition ([3]; at 33.0 µM): 9%
growth inhibition ([3]; at 100.0 µM): 11%
growth inhibition ([4]; at 1.2 µM): 0%
growth inhibition ([4]; at 3.7 µM): 1%
growth inhibition ([4]; at 11.0 µM): 2%
growth inhibition ([4]; at 33.0 µM): 9%
growth inhibition ([4]; at 100.0 µM): 13%
growth inhibition ([5]; at 1.2 µM): 9%
growth inhibition ([5]; at 3.7 µM): 6%
growth inhibition [5, 17]: 45%
growth inhibition ([5]; at 11.0 µM): 5%
growth inhibition ([5]; at 33.0 µM): 40%
growth inhibition [5, 18]: 82% (active)
growth inhibition ([5]; at 50.0 µM): 50.8%
growth inhibition ([5]; at 100.0 µM): 62%
growth inhibition ([6]; at 1.2 µM): 1%
growth inhibition ([6]; at 3.7 µM): 2%
growth inhibition [6, 17]: 25%
growth inhibition ([6]; at 11.0 µM): 2%
growth inhibition ([6]; at 33.0 µM): 7%
growth inhibition [6, 18]: 33%
growth inhibition ([6]; at 50.0 µM): 53.7%
growth inhibition ([6]; at 100.0 µM): 10%
growth inhibition ([7]; at 1.2 µM): 7%
growth inhibition ([7]; at 3.7 µM): 5%
growth inhibition ([7]; at 11.0 µM): 3%
growth inhibition ([7]; at 33.0 µM): 19%
growth inhibition ([7]; at 100.0 µM): 41%
growth inhibition [8, 17]: 61%
growth inhibition [8, 18]: 86% (active)
growth inhibition ([8]; at 50.0 µM): 68.5%
growth inhibition ([9]; at 1.2 µM): 1%
growth inhibition ([9]; at 3.7 µM): 2%
growth inhibition ([9]; at 11.0 µM): 2%
growth inhibition ([9]; at 33.0 µM): 10%
growth inhibition ([9]; at 100.0 µM): 10%
growth inhibition [10, 17]: 18%
growth inhibition [10, 18]: 28%
growth inhibition ([10]; at 50.0 µM): 31.1%
growth inhibition ([11]; at 1.2 µM): 3%
growth inhibition ([11]; at 3.7 µM): 4%
growth inhibition [11, 17]: 76% (active)
growth inhibition ([11]; at 11.0 µM): 4%
growth inhibition ([11]; at 33.0 µM): 12%
growth inhibition [11, 18]: 88% (active)
growth inhibition ([11]; at 50.0 µM): 85% (active)
growth inhibition ([11]; at 100.0 µM): 15%
growth inhibition ([12]; at 1.2 µM): -7%
growth inhibition ([12]; at 3.7 µM): -5%
growth inhibition ([12]; at 11.0 µM): -8%
growth inhibition ([12]; at 33.0 µM): -8%
growth inhibition ([12]; at 100.0 µM): -5%
growth inhibition ([13]; at 1.2 µM): 3%
growth inhibition ([13]; at 3.7 µM): 2%
growth inhibition ([13]; at 11.0 µM): 2%
growth inhibition ([13]; at 33.0 µM): 17%
growth inhibition ([13]; at 100.0 µM): 35%
growth inhibition ([14]; at 1.2 µM): -4%
growth inhibition ([14]; at 3.7 µM): -18%
growth inhibition ([14]; at 11.0 µM): -22%
growth inhibition ([14]; at 33.0 µM): 7%
growth inhibition ([14]; at 100.0 µM): 43%
growth inhibition [15, 17]: 67%
growth inhibition [15, 18]: 83% (active)
growth inhibition ([15]; at 50.0 µM): 86.2% (active)
growth inhibition ([16]; at 1.2 µM): 4%
growth inhibition ([16]; at 3.7 µM): 7%
growth inhibition ([16]; at 11.0 µM): 5%
growth inhibition ([16]; at 33.0 µM): 22%
growth inhibition ([16]; at 100.0 µM): 45%
